MLL AF4-AF9 inh = inhibitors of AF4 peptide binding to AF9, primary screen, biochemical, AlphaScreen, biotin-AF4 peptide, FLAG-AF9, single point; Protein AF-9 (Homo sapiens), P42568; inhibition, % at 10 µM; actives 0.47% (n = 350,000);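 active = every replicate reaching a set inhibition limit, whatever the replicate mean, cut at about 25% in these data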;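 also: 0% = plate neutral control median and 100% = total signal loss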
INS-1E GSIS act = GLuc luminescence reporter in INS-1E cells, primary screen for activators of glucose-dependent secretion of insulin; activation, % at 16.6 µM; INS-1E GLuc reporter insulin secretion, 2-3 h; actives 0.61% (n = 370,000);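 active = lowest replicate activation of at least 40%, so every replicate reaches that level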;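 also: 0% = median of neutral control wells and 100% = median of IBMX positive control wells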
NSD2 HMT inh = NSD2 histone methyltransferase inhibitors, primary screen, biochemical, AlphaScreen, single concentration, set 2. Histone-lysine N-methyltransferase NSD2 (Homo sapiens), O96028. NSD2 peptide methylation, 120 min. inhibition, % at 12.5 µM. actives 0.54% (n = 310,000). AID 743445, 2014; in the data active = inhibition above about 50%
Env fusion inh = inhibitors of HIV-1 Env-driven cell-cell fusion, primary screen, HeLa-JRFL effector, CEM21 target cells, luciferase; inhibition, % at 12.3 µM; actives 1.1% (n = 360,000);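 active = mean replicate inhibition score of at least 50 and every replicate individually at or above 50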;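 also: 0% = plate neutral controls and 100% = maraviroc near 300 nM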
PGC1a acetyl inh = inhibitors of PGC1a acetylation signal, primary screen, cell-based, U2OS, AlphaScreen, inhibitor mode; AlphaScreen anti-acetyl-lysine; with virally co-expressed GCN5 acetyltransferase; inhibition, % at 15.6 µM; actives 0.17% (n = 350,000); AID 651687, 2012;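 active = every replicate shows inhibition of at least 40%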;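 also: 0% = neutral control wells and 100% = positive control wells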
AlphaScreen art = AlphaScreen signal interference with preloaded methylated product, dose response, artefact control for NSD2 inhibitor project, biochemical, cherry-picked samples | shares compounds with NSD2 HMT inh | AlphaScreen artifact counterscreen, preloaded methylated H4 peptide | AC35, µM (top dose mostly 10 µM), for the others: at the highest dose activity change, negative = signal loss | actives 9.4% (n = 1,500) | AID 1053174, 2014; call rule not given here
* marks the source's active call; other numbers are inactive results; [ ] = dose if it differs, or a comment. Most compounds without a hit are left out; they make up all but 2.1% or so of the library.

For Cc1[nH]c(=O)[nH]c1C(=O)CCCCC(=O)O the results were MLL AF4-AF9 inh 73.4*, INS-1E GSIS act 6.8, NSD2 HMT inh 129.8*, PGC1a acetyl inh -4.6 and AlphaScreen art -5.2%.
For COc1ccccc1N1CCN(C2CCN(C(=O)c3ccc(F)cc3)CC2)CC1 the results were MLL AF4-AF9 inh -8.6, INS-1E GSIS act -8.3, NSD2 HMT inh -0.1, Env fusion inh 16.4 and PGC1a acetyl inh 17.7.
`Cc1ccc(CN2C(=O)N/C(=C\c3cccn3-c3cccc(C(=O)O)c3)C2=O)cc1` gave MLL AF4-AF9 inh 0.1, INS-1E GSIS act 3.0, NSD2 HMT inh 59.3*, Env fusion inh -2.4, PGC1a acetyl inh -0.1 and AlphaScreen art -6.0%.
Screening CCN(CC)CCOc1nc(C)nc2c1oc1ccccc12 returned NSD2 HMT inh 10.0, Env fusion inh -101.5 and PGC1a acetyl inh -8.7.
Screening CC1(C)C2CCC1(C)C(OC(=O)CSc1nc(N)cc(=O)[nH]1)C2 (centres undefined) returned NSD2 HMT inh 80.2*, PGC1a acetyl inh 6.2 and AlphaScreen art -3.7%.
Screening COc1cccc(C(=O)N2CCN(Cc3nc(CC4CC4)no3)CC2)c1 returned MLL AF4-AF9 inh 13.2, INS-1E GSIS act -3.2, Env fusion inh 11.0 and PGC1a acetyl inh 1.2.
Cc1ccc(N2CC(C(=O)OCC(=O)c3ccc(F)cc3)CC2=O)cc1 (centres undefined) was read as MLL AF4-AF9 inh 1.3, INS-1E GSIS act 7.8, NSD2 HMT inh 1.3 and Env fusion inh -11.4.
`COc1cc(NC(=O)c2[nH]c(C)c(C(C)=O)c2C)cc(OC)c1OC` gave MLL AF4-AF9 inh 4.4, INS-1E GSIS act -6.8, NSD2 HMT inh 121.0*, Env fusion inh -3.1, PGC1a acetyl inh -0.3 and AlphaScreen art -5.4%.
`CCOC(=O)C1=C(C)N=c2s/c(=C/c3cccc([N+](=O)[O-])c3O)c(=O)n2C1c1ccccc1` (centres undefined) gave MLL AF4-AF9 inh 0.2, INS-1E GSIS act -16.9, NSD2 HMT inh 63.1*, Env fusion inh -5.2 and AlphaScreen art 8.65µM*.
C=CC[n+]1c(-c2ccc(Cl)cc2Cl)csc1Nc1c(C)n(C)n(-c2ccccc2)c1=O was read as MLL AF4-AF9 inh 18.5, INS-1E GSIS act -28.4, NSD2 HMT inh 50.7*, Env fusion inh 36.1, PGC1a acetyl inh 4.5 and AlphaScreen art -14.4%.
For O=C(/C=C/c1ccc(OCCCF)cc1)N1CCN(Cc2ccccc2)CC1 the results were MLL AF4-AF9 inh 3.6, INS-1E GSIS act -8.9, NSD2 HMT inh 70.2*, Env fusion inh 4.1, PGC1a acetyl inh -0.4 and AlphaScreen art -2.1%.
For O=C(CCc1nnc(-c2ccccc2)o1)NCc1cc(F)ccc1F the results were MLL AF4-AF9 inh 0.0, INS-1E GSIS act 6.8, NSD2 HMT inh 50.5*, Env fusion inh 2.1, PGC1a acetyl inh 10.3 and AlphaScreen art 5.8%.
For O=C(NCCc1ccccc1)C1CCN(c2nc3ccccc3o2)CC1 the results were MLL AF4-AF9 inh 0.9, INS-1E GSIS act 6.3, NSD2 HMT inh -1.4 and PGC1a acetyl inh 0.4.
`CCCCNC1=CC(=O)C(NCCCC)=CC1=O` gave MLL AF4-AF9 inh 6.6, NSD2 HMT inh 8.0, Env fusion inh 1.9 and PGC1a acetyl inh -1.7.
Screening COCCNc1nc(NCCOc2ccccc2Cl)c2sccc2n1 returned MLL AF4-AF9 inh 3.7, INS-1E GSIS act -21.8, NSD2 HMT inh -1.2, Env fusion inh 10.9 and PGC1a acetyl inh 7.6.
For O=C(CSc1nnnn1-c1ccc(Cl)c(C(=O)O)c1)NC(c1ccccc1)c1ccccc1 the results were MLL AF4-AF9 inh -3.1, INS-1E GSIS act -6.4, NSD2 HMT inh -0.7, Env fusion inh -13.3 and PGC1a acetyl inh 8.5.
`O=C(N/N=C1\C/C(=N\NC(=O)c2ccncc2)c2ccccc21)c1ccncc1` gave MLL AF4-AF9 inh 8.7, INS-1E GSIS act 2.3, NSD2 HMT inh 108.1*, Env fusion inh 17.4, PGC1a acetyl inh -2.8 and AlphaScreen art -2.1%.
COC(=O)c1ccc(/C=N/N2CCN(Cc3ccccc3)CC2)cc1 was read as INS-1E GSIS act -10.6, NSD2 HMT inh 51.6*, PGC1a acetyl inh 2.2 and AlphaScreen art -6.3%.
CCOC(=O)CC1ON(C)C(=O)N1c1ccc(Cl)cc1Cl (centres undefined) was read as NSD2 HMT inh 21.6 and PGC1a acetyl inh 0.3.
For CN1C(=O)c2cc(NC(=O)c3ccccc3)ccc2OC[C@@H]2O[C@@H](CC(=O)O)CC[C@@H]21 the results were MLL AF4-AF9 inh -0.8, INS-1E GSIS act 6.1, Env fusion inh 18.4[16.7 µM] and PGC1a acetyl inh 3.8.
For CC(=O)c1c(C)[nH]c(C(=O)NC2CCCCC2)c1C the results were NSD2 HMT inh 3.2 and PGC1a acetyl inh 1.7.
`O=C(Nc1cc(Cl)ccc1-n1cncn1)c1cccs1` gave MLL AF4-AF9 inh -4.6, INS-1E GSIS act 12.6, NSD2 HMT inh 67.6*, Env fusion inh -5.8 and AlphaScreen art -1.4%.
Cc1ccc(S(=O)(=O)N(C)C[C@H]2Oc3ccc(NC(=O)Nc4ccc5c(c4)OCO5)cc3C(=O)N([C@@H](C)CO)C[C@H]2C)cc1 was read as MLL AF4-AF9 inh 3.8, INS-1E GSIS act -19.4, Env fusion inh 0.0[16.7 µM] and PGC1a acetyl inh 7.1.
Screening COc1ccc(CNC(=O)CCNS(=O)(=O)c2ccc(Cl)cc2)cc1 returned MLL AF4-AF9 inh 1.4, INS-1E GSIS act 7.6, NSD2 HMT inh -2.4, Env fusion inh 10.1 and PGC1a acetyl inh 1.5.
Screening N#C/C(=C\c1ccc(-c2ccc(C(=O)O)cc2)o1)C(=O)NCC1CCCO1 (centres undefined) returned NSD2 HMT inh 54.4* and AlphaScreen art -4.4%.
For CCN(CC)C(=O)C1=C(C)N(Cc2ccccc2)C(=O)C(CC(=O)NC2CCCC2)C1 (centres undefined) the results were MLL AF4-AF9 inh -1.0, INS-1E GSIS act 9.2, Env fusion inh -15.0 and PGC1a acetyl inh -12.2.
For O=C(N[C@@H]1CC[C@H](CCNS(=O)(=O)c2ccccc2)O[C@H]1CO)c1cnccn1 the results were MLL AF4-AF9 inh -0.2, INS-1E GSIS act -4.8, Env fusion inh 15.4[16.7 µM] and PGC1a acetyl inh 3.5.
For Cc1noc(C)c1NC(=O)N(C)C[C@@H]1Oc2ccc(NC(=O)NC3CCCCC3)cc2CC(=O)N([C@@H](C)CO)C[C@@H]1C the results were MLL AF4-AF9 inh -2.8, INS-1E GSIS act 7.1, Env fusion inh 4.7[16.7 µM] and PGC1a acetyl inh -3.2.
COc1ccc(Nc2nc(OC)nc(N3CCOCC3)n2)cc1 was read as MLL AF4-AF9 inh 12.9, INS-1E GSIS act 10.9, Env fusion inh -10.6 and PGC1a acetyl inh -0.4.
Screening CCOC(=O)C1=C(C)N(C[C@@H]2CC[C@@H](Cc3ccc(-c4ccccc4)cc3)O2)C(=O)NC1c1cccc2ccccc12 (some centres undefined) returned MLL AF4-AF9 inh 1.0, INS-1E GSIS act 8.5 and Env fusion inh 16.8.
`CCOC(=O)C1CCN(c2nc(N)c3c(N)nc(SCC(=O)O)cc3c2C#N)CC1` gave MLL AF4-AF9 inh 1.0, INS-1E GSIS act -32.6, NSD2 HMT inh 101.3*, Env fusion inh -40.2, PGC1a acetyl inh 15.6 and AlphaScreen art -5.5%.
